{"source": "PubChem BioAssay AID651593", "about": "(National Center for Advancing Translational Sciences (NCATS), 2012)", "note": "The whole screen tested about 1,100 compounds, of which about 860 (78%) were called active. Inconclusive results (about 19%) are left out. So high a share suggests a set chosen from earlier hits. The list shows a part of the results. A number with no mark means an inactive call. Calls come from the whole dose curve; as a rule, active = well fitted activation curve with a large enough effect; inconclusive = small, poorly fitted or top-dose-only effect; inactive = flat fitted curve, though single readings scatter."}
{"assay": "qHTS of Nrf2 Activators: Hit Validation in Primary Assay; note: nearly all actives have a fitted effect of over 70% in size; note: potency is the fitted concentration of half-maximal effect; for activation: 0% is about no effect", "details": "Nrf2/ARE reporter cell assay; Potency: activation; series mostly up to 46.1 µM; activation: at the top concentration", "method_in_brief": "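Luminescence from Steady-Glo lysis reagent, read after 30 min, reported ARE-luciferase activity in AREc32_fluc stable cells. Compounds were tested at several concentrations, incubated 24 h at 37 °C with 5% CO2 following overnight seeding.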", "units": {"activation": "%"}}
{"compound": "O=c1oc2ccccc2cc1-c1nc2c(s1)CCc1ccccc1-2", "Potency": "3.26 µM (active)"}
{"compound": "N#Cc1c(-c2ccco2)cc(-c2ccc(F)cc2)nc1N", "Potency": "2.31 µM (active)"}
{"compound": "Fc1cccc2sc(Nc3nc4ccccc4s3)nc12", "Potency": "2.31 µM (active)"}
{"compound": "COc1cccc(C(=O)Oc2ccccc2/C=C\\C(=O)c2cc3ccccc3o2)c1", "Potency": "3.66 µM (active)"}
{"compound": "O=C(Nc1ccc(F)cc1)c1nsc(Cl)c1Cl", "Potency": "1.64 µM (active)"}
{"compound": "O=C(CSc1nccc(-c2cccs2)n1)Nc1cccc(Cl)c1Cl", "Potency": "2.31 µM (active)"}
{"compound": "O=C(Nc1cccc([N+](=O)[O-])c1)c1[nH]ncc1Cl", "Potency": "5.8 µM (active)"}
{"compound": "Cc1ccc(NC(=O)CC2S/C(=N/N=C/c3ccco3)NC2=O)cc1Cl", "note": "(configuration not stated)", "Potency": "1.03 µM (active)"}
{"compound": "Nc1c(Cl)c(Cl)nc(C(=O)N/N=C/c2ccco2)c1Cl", "Potency": "2.59 µM (active)"}
{"compound": "O=C(Nc1ccccc1)c1nc[nH]c1C(=O)Nc1ccccc1F", "activation": 17.5}
{"compound": "CC(/C=N/n1c(-c2ccncc2)n[nH]c1=S)=C\\c1ccco1", "Potency": "2.59 µM (active)"}
{"compound": "O=C(CSc1cccc[n+]1[O-])Nc1cc([N+](=O)[O-])ccc1Cl", "Potency": "20.6 µM (active)"}
{"compound": "O=C(/C=C/c1ccccc1Cl)Nn1cnc2ccccc2c1=O", "Potency": "2.91 µM (active)"}
{"compound": "C/C(=N\\Nc1ccccn1)c1cccs1", "Potency": "14.6 µM (active)"}
{"compound": "O=C(O)CCCCCN1C(=O)/C(=C\\c2ccncc2)SC1=S", "Potency": "2.91 µM (active)"}
{"compound": "O=C(/C=C/c1cccc([N+](=O)[O-])c1)n1cnc2ccccc21", "Potency": "4.61 µM (active)"}
{"compound": "Cn1c(=O)n(C)c2cc(NC(=O)c3cccc([N+](=O)[O-])c3)c(Br)cc21", "Potency": "13 µM (active)"}
{"compound": "Cn1c(/C(C#N)=C(\\O)c2cc(Cl)sc2Cl)nc2ccccc21", "Potency": "2.31 µM (active)"}
{"compound": "O=C(Nc1nc2ccccc2[nH]1)c1cccc([N+](=O)[O-])c1", "Potency": "2.06 µM (active)"}
{"compound": "O=c1c2cc3c(=O)n(-c4ccccc4O)c(=O)c3cc2c(=O)n1-c1ccccc1O", "activation": 3.75}
{"compound": "COc1ccc(NC(=O)CSc2ccc(-c3ccco3)nn2)cc1OC", "Potency": "5.17 µM (active)"}
{"compound": "CSc1nc(Oc2ccc(Cl)cc2)c2sccc2n1", "Potency": "6.51 µM (active)"}
{"compound": "C=CCc1cccc(C=Nc2cc(Br)ccc2O)c1O", "Potency": "3.26 µM (active)"}
{"compound": "O=[N+]([O-])c1cccc(C=NN=Cc2ccccc2O)c1", "Potency": "8.2 µM (active)"}
{"compound": "CCOC(=O)c1ccccc1N/C=C/C(=O)c1cccs1", "Potency": "2.31 µM (active)"}
{"compound": "O=c1[nH]ncc(N/N=C\\c2cccs2)c1Cl", "Potency": "20.6 µM (active)"}
{"compound": "Cc1ccc([N+](=O)[O-])cc1NC(=O)c1ccc(C(C)(C)C)cc1", "Potency": "4.61 µM (active)"}
{"compound": "Cc1ccc(S(=O)(=O)c2cc3ccccc3oc2=O)cc1", "Potency": "8.2 µM (active)"}
{"compound": "Cc1cc(O)c(NC(=O)c2cc([N+](=O)[O-])ccc2Cl)cc1C", "Potency": "2.31 µM (active)"}
{"compound": "S=c1[nH]nc(-c2cccnc2)n1/N=C/C(Cl)=C\\c1ccccc1", "Potency": "14.6 µM (active)"}
{"compound": "Cc1ccc(S(=O)(=O)c2nc(S(C)(=O)=O)sc2N2CCC3(CC2)OCCO3)cc1", "Potency": "10.3 µM (active)"}
{"compound": "Cc1cc(-c2sccc2C)nc(-n2cccc2)n1", "Potency": "5.8 µM (active)"}
{"compound": "CN1CCN(c2sc(S(C)(=O)=O)nc2S(=O)(=O)c2ccc(Cl)cc2)CC1", "Potency": "8.2 µM (active)"}
{"compound": "COc1ccccc1NC(=O)c1ccc(Cl)c(S(=O)(=O)NCc2ccco2)c1", "Potency": "10.3 µM (active)"}
{"compound": "CCOC(=O)C(=Cc1ccccc1OC)C(=O)OCC", "Potency": "16.4 µM (active)"}
{"compound": "CCCc1cc(C(N)=O)c(NC(=O)c2ccco2)s1", "Potency": "4.61 µM (active)"}
{"compound": "O=C(Nc1cc(Br)ccc1O)c1cnn2c(C(F)F)cc(C3CC3)nc12", "Potency": "3.26 µM (active)"}
{"compound": "COc1cc2c(c(Br)c1N)-c1cc(Br)c(N)cc1C2=O", "Potency": "4.11 µM (active)"}
{"compound": "Cc1ccc2ccc(C3C(=O)c4ccccc4C3=O)nc2c1", "Potency": "1.64 µM (active)"}
{"compound": "COc1ccc(NC(=O)Nc2nnc(-c3ccccc3F)s2)cc1", "Potency": "1.84 µM (active)"}
{"compound": "O=C(Cn1cnc2scc(-c3cccc([N+](=O)[O-])c3)c2c1=O)NCc1ccco1", "Potency": "7.31 µM (active)"}
{"compound": "C#CCOc1ccc(/C=C2\\SC(=S)N(Cc3cccnc3)C2=O)cc1", "Potency": "4.61 µM (active)"}
{"compound": "O=C(Nc1ccccn1)Nc1ccccc1Cl", "Potency": "9.2 µM (active)"}
{"compound": "O=C(CCN1C(=O)c2cccc3cccc(c23)C1=O)Nc1ccon1", "Potency": "4.61 µM (active)"}
{"compound": "Cc1cc(NC(=O)c2ccccc2F)nc2c1c(=O)oc1ccccc12", "Potency": "0.58 µM (active)"}
{"compound": "NS(=O)(=O)c1ccc(NC(=O)c2cc(-c3cccs3)nc3ccccc23)cc1", "activation": 14.1}
{"compound": "O=[N+]([O-])c1ccccc1C=NNc1ccccc1", "Potency": "5.17 µM (active)"}
{"compound": "CC(=O)c1cc2c(cc1NC(=O)c1ccco1)OCCO2", "Potency": "3.66 µM (active)"}
{"compound": "CSc1ccccc1NC(=O)c1cc(-c2cccs2)on1", "Potency": "2.91 µM (active)"}
{"compound": "COc1ccc(OC)c2sc(NC(=O)CCS(=O)(=O)c3ccccc3)nc12", "Potency": "3.26 µM (active)"}
{"compound": "O=c1[nH]c(O)c(/C=C2\\C=Nc3ccc(Br)cc32)[nH]1", "Potency": "8.2 µM (active)"}
{"compound": "N#C/C(=C\\c1cccc([N+](=O)[O-])c1)c1ccccn1", "Potency": "4.61 µM (active)"}
